HTT cytoprotect – qHTS Multiplex Assay to Identify Dual Action Probes in a Cell Model of Huntington: Cytoprotection (ATP); PC12 HTT-Q103 induced, cytoprotection, ATP luminescence, 40 h; Potency, µM (series often up to 56.4 µM), usual class: activators; 230,000 compounds, 0.14% hits; AID 1471, 2008; also: nearly all actives have a fitted effect of over 45% in size
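Rat PC12, Q103 Htt exon1-GFP fusion, ecdysone promoter; tebufenozide inducer 100 nM final; compound titration; qHTS, 1500 cells/well; ATPlite luminescent read.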
GALK inh – qHTS Assay for Inhibitors of Human Galactokinase (GALK). P51570. Purified GALK, Kinase-Glo residual ATP luminescence. Potency, µM (series often up to 57.5 µM), usual class: inhibitors. 270,000 compounds, 0.007% hits
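Compounds were pin-transferred into ATP buffer (35 uM final), then GALK plus galactose (5 nM, 100 uM final) was added. After 1 h at room temperature, Kinase-Glo Plus was added and luminescence read after 10 min.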
HTT aggregate – qHTS Multiplex Assay to Identify Dual Action Probes in a Cell Model of Huntington: Aggregate Formation (GFP) | Potency, µM (titrated, usually from 46.1 µM), hits mostly inhibitors | PC12 HttQ103-GFP aggregates, Acumen cytometry, 40 h | AID 1688, 2009 | 220,000 compounds, 1.1% hits; also: nearly all actives have a fitted effect of over 60% in size
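Compounds (qHTS titration) were added to PC12 cells expressing an ecdysone-driven HTT exon 1 Q103–GFP fusion after induction with 100 nM tebufenozide. Aggregate formation was measured as GFP objects in cell lysates.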
PI4K2A inh – qHTS for small molecular inhibitors of PI4K2A | purified PI4K2A, ADP-Glo luminescence, 1 h; active compounds read low | activity change, negative = inhibition, % at 76.9 µM | 420,000 compounds, 0.13% hits; in the data active = activity change below about -50%; inconclusive = mostly about -30% to -49%
Target sequence (Q9BTU6 whole entry, looked up): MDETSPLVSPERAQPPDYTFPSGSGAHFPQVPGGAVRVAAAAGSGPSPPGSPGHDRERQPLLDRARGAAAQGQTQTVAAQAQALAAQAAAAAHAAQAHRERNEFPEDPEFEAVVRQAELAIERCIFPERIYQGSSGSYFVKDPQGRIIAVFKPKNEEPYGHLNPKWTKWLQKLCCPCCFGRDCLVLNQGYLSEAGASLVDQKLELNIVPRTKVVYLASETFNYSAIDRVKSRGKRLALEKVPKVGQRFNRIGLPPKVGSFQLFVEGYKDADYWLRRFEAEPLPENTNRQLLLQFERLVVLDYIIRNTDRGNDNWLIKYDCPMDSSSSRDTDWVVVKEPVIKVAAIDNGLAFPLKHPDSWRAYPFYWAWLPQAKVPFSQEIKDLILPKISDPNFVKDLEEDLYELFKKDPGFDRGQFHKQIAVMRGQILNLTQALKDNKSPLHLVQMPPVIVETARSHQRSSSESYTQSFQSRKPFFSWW
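In this quantitative HTS, ADP production by PI4K2A was quantified luminescently after 1 h at ambient temperature; 100 microM adenosine served as plate-quality control.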
Numbers stand for hits; . = inactive; ? = inconclusive; / = no result shown; [ ] = another dose, or the depositor's remark. The entries come from a sample that favours hits as a whole. Unless noted, calls follow the shape of the dose curve; as a rule, active = well fitted curve in the direction sought with a large enough effect; inconclusive = small, poorly fitted or top-dose-only effect, or another doubt; inactive = no such curve, though single readings can be large; an effect the other way counts as inactive or inconclusive.

SMILES	HTT cytoprotect	GALK inh	HTT aggregate	PI4K2A inh
COc1ccc2[nH]c3c(N4CCN(Cc5ccc6c(c5)OCO6)CC4)ncnc3c2c1	.	.	13µM	.
O=C(Nc1cccc(-c2nc3cccnc3s2)c1)c1ccco1	.	.	16µM	.
CC1(C)Cc2c(c(N3CCOCC3)nc3snc(Br)c23)CO1	?	.	.	.
CC(C)Nc1ncnc2c1cnn2Cc1ccc(Cl)cc1	/	/	/	.
CCCn1c(O)c(N=NC(=O)c2ccco2)c2ccccc21	.[10 µM]	.	.	.
COc1cc(CSc2nnnn2-c2ccc(C)cc2)cc(OC)c1OC	.[0.074 µM]	.	2.5µM	.
CC[C@@]1(O)C(=O)OCc2c1cc1n(c2=O)Cc2c-1nc1ccccc1c2/C=N/OC(C)(C)C	/	/	/	.
CN(NS(=O)(=O)c1ccc(Cl)cc1)c1nc(C(F)(F)F)nc2ccccc12	.	.	10µM	.
CCOc1ccc(C(=O)Nc2nc3ccccc3[nH]2)cc1OCC	.[10 µM]	.	12.6µM	.
Cc1nc2ccccn2c1C(=O)N=Nc1c(O)n(CCC(C)C)c2ccccc12	.[10 µM]	.	35µM	.
CC(NC(=O)OC(C)(C)C)C(=O)Oc1cc2oc(=O)cc(-c3ccccc3)c2cc1Cl (stereo unspecified)	.[10 µM]	.	6.31µM	.
N#CC1(c2ccc(F)cc2)CCC(=O)CC1	/	/	/	.
O=C(CNC(=O)c1ccco1)N/N=C/c1cc(Br)ccc1O	/	.	/	.
O=C(CNC(=O)c1ccccc1)N/N=C/c1cc(Br)ccc1O	/	.	3.2µM	.
COc1cccc(C(=O)Nc2cccc(C(=O)NCC(C)C)c2)c1	.[10 µM]	.	3.16µM	.
CN(C)/C=C1\C(=O)N(c2ccc([N+](=O)[O-])cc2)N=C1c1ccccc1	.[10 µM]	.	.	-50.7
CCC(CC)C1C(C#N)=C(N)Oc2n[nH]c(C)c21 (stereo unspecified)	.	.	.	.
O=C(Nc1ccc(OCC(=O)N2CCOCC2)cc1)c1cncc(Br)c1	/	/	11µM	.
CCOc1ccc(N2C(=O)Nc3ccccc3C2(O)C(=O)NCc2ccc(OC)cc2)cc1 (stereo unspecified)	.[10 µM]	.	0.71µM	.
CC(=O)c1cccc(NS(=O)(=O)c2ccc(N/C=C\C(=O)c3ccc(F)cc3)cc2)c1	.	.	10µM	.
COCCCNC(=O)C[C@H]1C[C@@]2(C(=O)OC)C(=C[C@H](COCc3ccccc3)O[C@@H]2C)N(Cc2ccc(Cl)cc2Cl)C1=O	/	/	/	.
N=c1ccn(Cc2c(Cl)cccc2Cl)cc1	.[10 µM]	.	.[9.22 µM]	.
COC(=O)c1cc(-c2ccc(F)c(Cl)c2)c(=O)n2c1CCC2	/	/	/	.
O=C(O)C1=CC(=C(c2ccc(O)c(C(=O)O)c2)c2ccc(O)c(C(=O)O)c2)C=CC1=O	.[1.9 µM]	/	/	-85.7
N#CCC[C@H]1CC[C@]2(CCCN(S(=O)(=O)c3ccccc3)C2)O1	/	/	/	.
SMILES	HTT cytoprotect	GALK inh	HTT aggregate	PI4K2A inh
COC(=O)c1cc(OC)c(OC)cc1NC(=O)C1CCC(=O)N1S(=O)(=O)c1ccc(C)cc1 (stereo unspecified)	.	.	3.2µM	.
N#CC1=C(N)NC(SCC(=O)O)=C(C#N)C12CCCC2	.	.	.	.
OCCCNc1cc(-c2ccnc(Nc3cccc(Cl)c3)n2)ccn1	.[10 µM]	.	0.71µM	.
Fc1ccccc1-c1csc(=Nc2cccnc2)n1CC1CCCO1 (stereo unspecified)	.[10 µM]	.	.	.
C=C[C@@]1(C)CC(=O)[C@@]2(O)[C@@]3(C)[C@@H](O)CCC(C)(C)[C@@H]3[C@H](OC(=O)CCN(C)C)[C@H](OC(C)=O)[C@@]2(C)O1	40µM	/	/	/
Cc1cccc(C(=O)Nc2sc(C(=O)N3CCCC3)c(C)c2C#N)c1	.	.	.	-75.1
CC(=O)Nc1ccc(S(=O)(=O)N2CCc3nc(COc4ccccc4)c4c(c3C2)CO[C@@H](C)C4)cc1	.[10 µM]	/	/	/
Cc1cccc(Cc2cnc(N3C(=N)SC(C)C3=O)s2)c1 (stereo unspecified)	.	.	22µM	.
CCc1[nH]nc2c1C(C(C)C)C(C#N)=C(N)O2 (stereo unspecified)	.[10 µM]	.	11µM	.
Fc1ccccc1-c1n[nH]c(=S)n1N=Cc1ccc(OCc2ccccc2)cc1	/	/	/	.
CCOC(=O)c1nc(N)c(C(=O)OCC)[nH]1	.	.	3.55µM	.
Oc1c(N=Nc2ccccn2)ccc2ccccc12	.	.	3.2µM	?
N=c1ccn(Cc2ccc(Cl)c(Cl)c2)cc1	.[0.074 µM]	.	2µM	.
CN(CCCCCNC(=O)/C=N/O)Cc1ccccc1	.[10 µM]	.	.	/
Cc1c(C(=O)N/N=C/C(C)C)[nH]c2ccc([N+](=O)[O-])cc12	.[1.9 µM]	.	7.08µM	.
Nc1cccnc1Sc1ccc(Cl)cc1	.	.	.	.
Cc1ccccc1C(=O)c1cccn1CC(=O)NCCCN1CCCCC1	/	.	/	.

High-throughput results: PubChem BioAssay, National Center for Advancing Translational Sciences (NCATS)
